Assay results published in PubChem BioAssay (NCATS).
Inconclusive results are not listed. Calls of active or inactive are those of the source. The call rests on the fitted dose curve; in most records, active means well fitted inhibition curve with a large enough effect; inconclusive means small, poorly fitted or top-dose-only effect; inactive means no such curve, though single readings can be large or run the other way.

The compounds below were run on Zika virus NS2B-NS3 protease (linked construct) (assay: Primary screen NINDS Rhodamine qHTS for Zika virus inhibitors (AID 1347160; further: nearly all actives have a fitted effect of over 55% in size)). Conditions: purified NS2B-NS3 protease, Rhodamine110 substrate fluorescence; series mostly up to 57.1 µM; activity change, negative = inhibition: at the top concentration.
Summary of the method: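 Aprotinin served as in-plate control. Conditions: 25 nM linked NS2B-NS3, pH 8.0 Tris buffer, titrated compounds, 15 min preincubation and 15 min reaction with 1.5 microM Rhod110 substrate at room temperature.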
On the % scale 0 is the no-effect control and ±100 the full control effect.

Structure (SMILES)	activity change, negative = inhibition	outcome
Nc1c(Br)cc(Br)cc1CNC1CCC(O)CC1 (centres undefined)	-23.3% (inactive)	
CC1CCC(=O)CC(O)C(O)CC(=O)O1 (centres undefined)	-11.7% (inactive)	
CC[C@H]1OC(=O)[C@H](C)[C@@H](O[C@H]2C[C@@](C)(OC)[C@@H](O)[C@H](C)O2)[C@H](C)[C@@H](O[C@@H]2O[C@H](C)C[C@H](N(C)C)[C@H]2O)[C@@](C)(O)C[C@@H](C)[C@@H]2N[C@@H](COCCOC)OC([C@H]2C)[C@]1(C)O	22.3% (inactive)	
CC1(CO)CC[C@]2(C(=O)O[C@@H]3O[C@H](CO)[C@@H](O)[C@H](O)[C@H]3O)CC[C@]3(C)C(=CCC4[C@@]5(C)CC[C@H](O[C@@H]6O[C@H](C(=O)O)[C@@H](O)[C@H](O)[C@H]6O)C(C)(C)C5CC[C@]43C)C2C1 (some centres undefined)	-0.651% [at 15.1 µM] (inactive)	
OC[C@H]1O[C@@H](n2cnc3c2NC=NC[C@H]3O)C[C@@H]1O		inactive
O=C(c1ccccn1)c1cnn2c(-c3ccncc3)ccnc12	3.93% (inactive)	
COC(=O)C1=CO[C@@H](O[C@@H]2O[C@H](CO)[C@@H](O)[C@H](O)[C@H]2O)[C@@H]2[C@@H](C)[C@@H](O)C[C@H]12	-1.03% [at 33.1 µM] (inactive)	
COc1ccc2c(c1)OC[C@]1(O)c3cc4c(cc3O[C@H]21)OCO4	-0.46% [at 33.1 µM] (inactive)	
COc1cc(NC(=O)c2ccccn2)ccc1Cl	14.2% (inactive)	
C[C@@H]1O[C@@H](O[C@H]2[C@H](OC(=O)[C@]34CCC(C)(C)C[C@H]3C3=CCC5[C@@]6(C)C[C@H](O)[C@H](O[C@@H]7O[C@H](CO[C@@H]8OC[C@H](O)[C@H](O)[C@H]8O)[C@@H](O)[C@H](O)[C@H]7O)C(C)(C)C6CC[C@@]5(C)[C@]3(C)C[C@H]4O)OC[C@@H](O)[C@@H]2O)[C@H](O)[C@H](O[C@@H]2OC[C@](O)(CO)[C@H]2O)[C@H]1O[C@@H]1OC[C@H](O)[C@H](O[C@@H]2OC[C@@H](O)[C@H](O)[C@H]2O)[C@H]1O (some centres undefined)	22.5% [at 10.7 µM] (inactive)	
C/C=C1/[C@H](O[C@@H]2O[C@H](CO)[C@@H](O)[C@H](O)[C@H]2O)OC=C(C(=O)OC)[C@H]1CC(=O)O[C@@H]1O[C@H](CO)[C@@H](O)[C@H](O)[C@H]1O	24% [at 15.1 µM] (inactive)	
COc1ccc([C@H]2Cc3cccc(O)c3C(=O)O2)cc1	6.44% (inactive)	
C=C1CC2C3(C)C(O)CC(=O)C(C)(C)C3C(OC(C)=O)C(OC(C)=O)C2(C)C2C(=O)OC(C)(C(=O)OC)C(=O)C12C (centres undefined)	-6.65% [at 33.1 µM] (inactive)	
CC(=O)OC1C(O)C(C)=C(CCC(C)CC(=O)O)C2(C)CCCC(C)(C)C12 (centres undefined)	-1.98% [at 33.1 µM] (inactive)	
CO[C@@]12CC3[C@@H]([C@@H](O)[C@@H](OC(C)=O)C4[C@](C)(COC(C)=O)CCC[C@]34C)[C@@H](C)C1=CC(=O)O2 (some centres undefined)		inactive [at 33.1 µM]
COc1ccc(C(OC2OC(CO)C(O)C(O)C2O)C(C)O)cc1 (centres undefined)	-2.23% [at 33.1 µM] (inactive)	
NC(Cc1c[nH]c2ccccc12)C(=O)NC(CCC(=O)O)C(=O)O (centres undefined)	-5.49% (inactive)	
COc1ccc(C2=CC(=O)OC2Cc2ccc(O)cc2)c(O)c1 (centres undefined)	1.01% [at 33.1 µM] (inactive)	
C=C1CCC2C(C)(COC3OC(COC(=O)CC(=O)O)C(O)C(O)C3O)CCCC2(C)C1CCC1=CCOC1=O (centres undefined)	-4.11% [at 33.1 µM] (inactive)	
